Source: PubChem BioAssay AID1159580 (chemical genetic matrix, 2015)
Hit rate of the full screen: of about 5,500 compounds, about 2,000 (36%) were called active. Another 18% or so got no clear call; they are omitted. Cut-off read from the data, not from the text of the source: active = normalized growth mostly below about 0.91 (no sharp cut-off); inconclusive = no clear call, values can overlap the other calls; inactive = mostly above about 0.92. The list shows a part of the results.

Assay: chemical genetic growth profiling, strain panel (AID 1159580);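 note: tested at 20 µM; growth read once vehicle control cultures reached saturation at 30 °C; 1 = growth at the plate median or of vehicle wells; lower values mean less growth of the strain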
Settings: growth OD

Measured: normalized growth

CC(=O)N=c1sc(S(N)(=O)=O)nn1C
inactive: S. cerevisiae deletion strains, locus YJR075W, strain HOC1, hits give low values 1 | S. cerevisiae deletion strains, locus YKL009W, strain mrt4, hits give low values 1 | S. cerevisiae deletion strains, locus YKL068W, hits give low values 1 | S. cerevisiae deletion strains, locus YKL085W, strain MDH1 (second series), hits give low values 1.01 | S. cerevisiae deletion strains, locus YKL085W, strain MDH1, hits give low values 1.01 | S. cerevisiae deletion strains, locus YKL160W, strain elf1, hits give low values 1.01 | S. cerevisiae deletion strains, locus YKL190W, strain CNB1, hits give low values 1.01 | S. cerevisiae deletion strains, locus YKR001C, strain vps1, hits give low values 0.998 | S. cerevisiae deletion strains, locus YKR026C, strain gcn3, hits give low values 1.01 | S. cerevisiae deletion strains, locus YKR091W, strain srl3, hits give low values 1 | S. cerevisiae deletion strains, locus YLL001W, strain dnm1, hits give low values 1.01 | S. cerevisiae deletion strains, locus YLL026W, hits give low values 1.01 | S. cerevisiae deletion strains, locus YLL041C, strain sdh2, hits give low values 1.01 | S. cerevisiae deletion strains, locus YLR027C, strain aat2, hits give low values 1.01 | S. cerevisiae deletion strains, locus YLR039C, strain RIC1, hits give low values 1.02 | S. cerevisiae deletion strains, locus YLR058C, strain SHM2, hits give low values 1.01 | S. cerevisiae deletion strains, locus YLR102C, strain apc9, hits give low values 1 | S. cerevisiae deletion strains, locus YLR113W, strain HOG1, hits give low values 1.07 | S. cerevisiae deletion strains, locus YLR221C, strain rsa3, hits give low values 1 | S. cerevisiae deletion strains, locus YLR258W, strain gsy2, hits give low values 1.01 | S. cerevisiae deletion strains, locus YLR262C, strain YPT6 (second series), hits give low values 1.02 | S. cerevisiae deletion strains, locus YLR262C, strain YPT6, hits give low values 1.04 | S. cerevisiae deletion strains, locus YLR268W, strain sec22, hits give low values 1 | S. cerevisiae deletion strains, locus YLR320W, strain mms22, hits give low values 1.04 | S. cerevisiae deletion strains, locus YLR330W, strain CHS5, hits give low values 1.01 | S. cerevisiae deletion strains, locus YLR342W, strain FKS1 (second series), hits give low values 1.08 | S. cerevisiae deletion strains, locus YLR342W, strain FKS1, hits give low values 1.02 | S. cerevisiae deletion strains, locus YLR357W, strain rsc2, hits give low values 1.03 | S. cerevisiae deletion strains, locus YLR370C, strain arc18, hits give low values 1.01 | S. cerevisiae deletion strains, locus YLR371W, strain rom2, hits give low values 1.02 | S. cerevisiae deletion strains, locus YLR384C, strain iki3, hits give low values 1 | S. cerevisiae deletion strains, locus YLR418C, strain cdc73, hits give low values 1.04 | S. cerevisiae deletion strains, locus YML016C, strain PPZ1, hits give low values 1.01 | S. cerevisiae deletion strains, locus YML032C, strain rad52, hits give low values 0.993 | S. cerevisiae deletion strains, locus YML120C, strain ndi1, hits give low values 1 | S. cerevisiae deletion strains, locus YML124C, strain tub3, hits give low values 1.01 | S. cerevisiae deletion strains, locus YMR058W, strain fet3, hits give low values 1.01 | S. cerevisiae deletion strains, locus YMR078C, strain ctf18, hits give low values 1.01 | S. cerevisiae deletion strains, locus YMR125W, strain sto1, hits give low values 1.01 | S. cerevisiae deletion strains, locus YMR129W, hits give low values 1.01 | S. cerevisiae deletion strains, locus YMR205C, strain PFK2, hits give low values 1.01 | S. cerevisiae deletion strains, locus YMR223W, strain ubp8, hits give low values 1.03 | S. cerevisiae deletion strains, locus YMR231W, strain pep5, hits give low values 1.01 | S. cerevisiae deletion strains, locus YMR307W, strain GAS1, hits give low values 1.03 | S. cerevisiae deletion strains, locus YNL067W, strain RPL9B, hits give low values 0.988 | S. cerevisiae deletion strains, locus YNL071W, strain lat1, hits give low values 1.01 | S. cerevisiae deletion strains, locus YNL128W, strain TEP1, hits give low values 1.04 | S. cerevisiae deletion strains, locus YNL153C, strain GIM3, hits give low values 0.979 | S. cerevisiae deletion strains, locus YNL183C, strain NPR1, hits give low values 0.984 | S. cerevisiae deletion strains, locus YNL209W, strain ssb2, hits give low values 1.01 | S. cerevisiae deletion strains, locus YNL233W, strain BNI4, hits give low values 0.967 | S. cerevisiae deletion strains, locus YNL248C, strain rpa49, hits give low values 1.02 | S. cerevisiae deletion strains, locus YNL250W, strain rad50, hits give low values 1.04 | S. cerevisiae deletion strains, locus YNL271C, strain bni1, hits give low values 1 | S. cerevisiae deletion strains, locus YNL298W, strain CLA4, hits give low values 1.01 | S. cerevisiae deletion strains, locus YNL307C, strain MCK1, hits give low values 1.02 | S. cerevisiae deletion strains, locus YNL322C, strain KRE1 (second series), hits give low values 1.01 | S. cerevisiae deletion strains, locus YNR049C, strain mso1, hits give low values 1.01 | S. cerevisiae deletion strains, locus YNR052C, strain pop2, hits give low values 1.02 | S. cerevisiae deletion strains, locus YOL006C, strain TOP1, hits give low values 0.974 | S. cerevisiae deletion strains, locus YOL012C, strain htz1 1.13 | S. cerevisiae deletion strains, locus YOL147C, strain pex11, hits give low values 1.01 | S. cerevisiae deletion strains, locus YOR001W, strain rrp6, hits give low values 1.01 | S. cerevisiae deletion strains, locus YOR061W, strain CKA2, hits give low values 1.01 | S. cerevisiae deletion strains, locus YOR069W, strain VPS5, hits give low values 1.01 | S. cerevisiae deletion strains, locus YOR070C, strain gyp1, hits give low values 1.02 | S. cerevisiae deletion strains, locus YOR080W, strain dia2, hits give low values 1.02 | S. cerevisiae deletion strains, locus YOR083W, strain WHI5, hits give low values 1.01 | S. cerevisiae deletion strains, locus YOR106W, strain vam3, hits give low values 1.01 | S. cerevisiae deletion strains, locus YOR136W, strain idh2, hits give low values 0.997 | S. cerevisiae deletion strains, locus YOR144C, strain elg1, hits give low values 0.997 | S. cerevisiae deletion strains, locus YOR184W, strain ser1, hits give low values 1.02 | S. cerevisiae deletion strains, locus YOR231W, strain MKK1, hits give low values 1.08 | S. cerevisiae deletion strains, locus YOR265W, strain rbl2, hits give low values 1.01 | S. cerevisiae deletion strains, locus YOR270C, strain vph1, hits give low values 1.02 | S. cerevisiae deletion strains, locus YOR290C, strain snf2, hits give low values 1.03 | S. cerevisiae deletion strains, locus YOR316C, strain cot1, hits give low values 1 | S. cerevisiae deletion strains, locus YPL051W, strain arl3, hits give low values 1.01 | S. cerevisiae deletion strains, locus YPL055C, strain LGE1, hits give low values 0.939 | S. cerevisiae deletion strains, locus YPL078C, strain atp4, hits give low values 1.01 | S. cerevisiae deletion strains, locus YPL106C, strain sse1, hits give low values 1.03 | S. cerevisiae deletion strains, locus YPL240C, strain hsp82, hits give low values 1.01 | S. cerevisiae deletion strains, locus YPL241C, strain CIN2, hits give low values 1.01 | S. cerevisiae deletion strains, locus YPL256C, strain CLN2, hits give low values 1.08 | S. cerevisiae deletion strains, locus YPR119W, strain clb2, hits give low values 1 | S. cerevisiae deletion strains, locus YPR141C, strain kar3, hits give low values 1.01 | S. cerevisiae deletion strains, locus YPR163C, strain tif3, hits give low values 1.01 | S. cerevisiae deletion strains, locus YPR167C, strain met16, hits give low values 1 | S. cerevisiae deletion strains, strain wtn01, hits give low values 1 | S. cerevisiae strains, strain wild type, hits give low values 1
